The record followed here is PubChem BioAssay AID624173 (National Center for Advancing Translational Sciences (NCATS), 2012).

Hit rate of the full screen: of about 410,000 compounds, about 490 (0.12%) were called active. A call without a number means that no potency is given here. Not shown: some 1% with an inconclusive outcome. Calls follow the shape of the dose curve; as a rule, active = well fitted inhibition curve with a large enough effect; inconclusive = small, poorly fitted or top-dose-only effect; inactive = flat fitted curve, though single readings scatter. This excerpt belongs to a sample that is enriched for actives.
Potency is read from the fitted curve at half-maximal effect.

The target in this assay is pyruvate kinase (Trypanosoma brucei) (UniProt Q57TT1). In words: qHTS of Trypanosoma Brucei Inhibitors. Also: nearly all actives have a fitted effect of over 50% in size. Particulars: TbPYK enzyme, Kinase-Glo Plus ATP luminescence, 45 min; series mostly up to 76.8 µM. The text has this: Members of the Trypanosomatidae family of parasitic protozoans cause a spectrum of diseases throughout the tropical and subtropical world. Sleeping sickness, caused by two subspecies of Trypanosoma brucei, is endemic to areas of sub-Saharan Africa, while Chagas' disease, a manifestation of Trypanosoma cruzi infection, is prevalent throughout Central and South America. In addition, many species of Leishmania are responsible for a range of cutaneous and visceral diseases, causing ulcers, destructive lesions and kalaazar, a lethal infection of the viscera. These diseases cause severe public health and economic burdens on populations that are often already caught in a tragic cycle of poverty, poor nutrition and disease. Collectively, parasites of the trypanosomatid family infect 30 million people worldwide (~500 million live in endemic areas), and account for ~130K deaths annually. Existing treatments have developed little in the past 50 years, and suffer from toxicity, poor efficacy and resistance; the goal of this project is to develop lead drugs that will be suitable for entry into pre-clinical trials.
Glycolysis in axenically cultured T. cruzi, representing the intracellular pathogenic stage, is also essential for these parasites. {Engel, 1987} This project aims to discover and optimize selective inhibitors of the glycolytic enzyme pyruvate kinase (PYK) from Trypanosoma brucei, the parasite that causes sleeping sickness. […] Trypanosomatid PYKs show significant differences from their human counterparts including only 47-50% sequence identity and different allosteric and activation properties.{Callens, 1992} To this end, a qHTS was done against the MLSMR to discover inhibitors.
NIH Molecular Libraries Probe Production Network [MLPCN]
NIH Chemical Genomics Center [NCGC]
PI Name: Malcolm Walkinshaw, University of Edinburgh
2 uL of TbPYK/substrate buffer (columns 1-3, 5-48) are dispensed into Greiner white solid bottom 1536-well assay plates; column 4 receives only TEA buffer as 0x TbPYK controls. Compounds are then transferred via Kalypsys pin tool equipped with 1536-pin array (10 nL slotted pins, V&P Scientific, San Diego, CA). Following addition of compound, 2 uL of ADP (130 uM final concentration, all columns) is added to initiate the reaction. The plates are then incubated at room temperature for 45 minutes. Kinase-Glo Plus reagent is added (3 uL) and plates incubated for 10 minutes, before being transferred to a ViewLux high-throughput CCD imager (PerkinElmer) wherein single end-point measurements of luminescence are acquired using a clear filter. All reagents are diluted in an assay buffer consisting of 50 mM TEA (pH 7.2), 100 mM KCl, 10 mM MgCl2, 0.05% BSA and 0.01% Tween-20.
All screening operations will be performed on a fully integrated robotic system (Kalypsys, San Diego, CA) containing one RX-130 and two RX-90 anthropomorphic robotic arms (Staeubli, Duncan, SC). Library plates will be screened starting from the lowest and proceeding to the highest concentration. Vehicle-only plates, with DMSO being pin-transferred to columns 5-48, will be inserted uniformly at the beginning and the end of each library in order to monitor and record any shifts in the background, which can be affected by reagent dispensers or loss in enzyme activity over time. Screening data will be corrected, normalized, and concentration-effect relationships will be derived by using publicly-available curve fitting algorithms developed in-house (http://ncgc.nih.gov/pub/openhts).
For the molecule `CC(C)NC(=O)N1CCCC2(CCN(C(=O)c3cccn3C)CC2)C1`, the Potency entry was “inactive”.

On to `O=S(O)CNc1ccc(S(=O)(=O)c2ccc(NCS(=O)O)cc2)cc1`, for which the Potency result is “inactive”.

Consider `CC(=O)OC[C@H]1O[C@@H](O[C@H]2[C@H](O)[C@@H](OC(=O)c3ccccc3C(=O)O)[C@H](O)O[C@@H]2COC(C)=O)[C@H](O)[C@@H](OC(=O)c2ccccc2C(=O)O)[C@@H]1O`, for which the Potency entry is “inactive”.

As to `CS(=O)(=O)N1CCC2(CC1)CN(Cc1ccccc1)C2`, the Potency entry was “inactive”.

Regarding `Cc1c(O)cc2c(c1C)O[C@](C)(CCC[C@H](C)CCC[C@H](C)CCCC(C)C)CC2`, the Potency result was “inactive”.

For the molecule `COc1ccc(Cl)cc1NC(=O)CCn1c(=O)c2cccn2c2ccccc21`, the Potency entry is “inactive”.

Consider `Cc1nc2cnc(N3CCNCC3)nc2n(Cc2ccc(F)cc2)c1=O`, for which the Potency entry was “inactive”.

As for `COc1ccccc1OCCCn1c(-c2ccc(Cl)cc2)nc2ccccc2c1=O`, the Potency entry was “inactive”.

On to `O=C(c1cnccn1)N1CCC[C@@]2(CCN(Cc3ccncc3)C2)C1`, for which the Potency result is “inactive”.

With `CC[C@]1(C)CC(=O)NC1=O`, the Potency entry is “inactive”.

As for `COC(=O)N1CCC[C@@]2(CCN(C(=O)NC(C)C)C2)C1`, the Potency entry is “inactive”.

With `COC(=O)N1CCC2(CCCN(Cc3ccccc3OC)C2)CC1`, the Potency result is “inactive”.

`CC(C)Cn1c(=O)c2ccccc2n2c(-c3cccc(Cl)c3)nnc12`: the Potency entry was “inactive”.

As to `COc1cc(C[C@H]2NCCc3cc(O)c(O)cc32)cc(OC)c1OC`, the Potency result was “inactive”.

With `CC1(C)OC2CC(=O)OC[C@@]23C1CC(=O)[C@]1(C)C3CC[C@@]2(C)C(c3ccoc3)OC(=O)C3O[C@@]321` (stereo partly specified), the Potency entry is “inactive”.

On to `CC1N=C(N)OC1c1ccccc1` (stereo unspecified), for which the Potency result was “inactive”.

In the case of `O=S(=O)(c1ccccc1)N1CCC2(CC1)CN(Cc1nccs1)C2`, the Potency entry is “inactive”.

Take `O=C(c1ccco1)N1CCC[C@@]2(CCN(c3ccccc3)C2)C1`: the Potency entry was “inactive”.

`FCOC(C(F)(F)F)C(F)(F)F`: the Potency entry was “inactive”.

With `COc1ccnc(C[S@@](=O)[C@@H]2Nc3ccc(OC(F)F)cc3N2)c1OC`, the Potency entry was “inactive”.

In the case of `CCOC(=O)c1c(NC(=O)CSc2cn(CCNC(=O)c3cccc(C(F)(F)F)c3)c3ccccc23)sc2c1CCC2`, the Potency result was “inactive”.

As for `O=C1NC(=O)N(c2ccccc2)C(=O)/C1=C/c1ccc([N+](=O)[O-])s1`, the Potency was 17.8 µM (active).

For `CC1(C)O[C@@H]2C[C@@H]3[C@H]4C[C@@H](F)C5=CC(=O)C=C[C@]5(C)[C@@]4(F)[C@@H](O)C[C@]3(C)[C@]2(C(=O)CO)O1`, the Potency entry was “inactive”.

In the case of `COc1cc([C@@H]2c3cc4c(cc3[C@@H](O[C@@H]3O[C@@H]5CO[C@@H](C)O[C@H]5[C@H](O)[C@H]3O)[C@H]3COC(=O)[C@H]23)OCO4)cc(OC)c1OP(=O)(O)O`, the Potency entry was “inactive”.

For `O=C(O)CCC(=O)O`, the Potency entry is “inactive”.

On to `CC(=O)N1CCC2(CCCN(c3ncccn3)C2)CC1`, for which the Potency entry is “inactive”.

`CC[C@]1([C@H]2O[C@@H]([C@@H]3O[C@](O)(CO)[C@@H](C)C[C@H]3C)C[C@H]2C)CC[C@@H]([C@]2(C)CC[C@@]3(C[C@@H](O)[C@@H](C)[C@@H]([C@H](C)[C@H](OC)[C@H](C)C(=O)O)O3)O2)O1`: the Potency entry is “inactive”.

Consider `S=c1[nH]nc(-c2cc(-c3ccsc3)n[nH]2)n1-c1ccccc1`, for which the Potency was 2.82 µM (active).

Take `O=C(c1cccc(F)c1)N1CCC2(CC1)CCN(c1ccccc1)CC2`: the Potency entry was “inactive”.

For the molecule `Cc1ccc(C(=O)NCCc2nnc(SCC(=O)Nc3cccc(C(=O)O)c3)n2C)cc1`, the Potency result is “inactive”.

Take `O=c1[nH]c2ccccc2n2c(-c3ccccc3)nnc12`: the Potency was 2.82 µM (active).

As to `CCCCC(=O)OCC(=O)[C@H]1[C@H](C)C[C@@H]2[C@@H]3C[C@@H](F)C4=CC(=O)C=C[C@]4(C)[C@@]3(F)[C@@H](O)C[C@@]21C`, the Potency entry is “inactive”.

On to `CCC(=O)N1CCc2cc(Br)cc(S(=O)(=O)Nc3ccc(C)cc3C)c21`, for which the Potency result is “inactive”.

`O=C(O)CCCCC(=O)O`: the Potency entry was “inactive”.

For the molecule `C/C=C1\C2C=C(C)CC1(N)c1ccc(=O)[nH]c1C2` (stereo unspecified), the Potency result is “inactive”.

Regarding `CC(C)NC(=O)N1CC[C@@]2(CCCN(C(=O)c3cccn3C)C2)C1`, the Potency result was “inactive”.

`O=C(c1cnccn1)N1CCC2(CCCN(Cc3ccccc3)C2)CC1`: the Potency result was “inactive”.

On to `CCOC(=O)c1ccc(NC2=CC(c3ccc(OCC)cc3)N(c3ccc(C(=O)OCC)cc3)C2=O)cc1` (stereo unspecified), for which the Potency result is “inactive”.

Take `O=C(Nc1cccc(C(F)(F)F)c1)c1cc(Br)cc(Br)c1O`: the Potency result was “inactive”.

Regarding `CCOc1cc(C)ccc1OCc1nnc(SCC(=O)Nc2cccc(C(=O)O)c2)n1-c1ccccc1`, the Potency entry was “inactive”.

As for `c1ccc2sc(SNC3CCCCC3)nc2c1`, the Potency entry was “inactive”.

For the molecule `Cn1cccc1C(=O)N1CCC2(CC1)CN(c1cccc(-c3ccccc3)c1)C2`, the Potency result is “inactive”.

For the molecule `COc1ccc(C(=O)N2CCC3(CCCN(C(c4ccccc4)c4ccccc4)C3)CC2)cc1`, the Potency entry was “inactive”.

For the molecule `CC1(C)OC[C@@H](COC(=O)CCc2ccc(OC[C@@H](O)CNCCNC(=O)N3CCOCC3)cc2)O1`, the Potency result was “inactive”.

Turning to `COc1cc2c(cc1OC)CC(=O)N(CCCN(C)C[C@H]1Cc3cc(OC)c(OC)cc31)CC2`, the Potency entry was “inactive”.

Consider `O=C(c1ccncc1)N1CCC2(CCN(Cc3cc(C(F)(F)F)cc(C(F)(F)F)c3)CC2)CC1`, for which the Potency entry was “inactive”.
